# Measurements published in PubChem BioAssay (NCI).
# About 79,000 compounds went through this panel and 15% of them were active in at least one assay; those are over-represented in the sample as a whole. Values without a mark were called inactive. The source made the active and inactive calls. Rule as the data show it: active = growth inhibition above about 70%; inactive = the rest.
# Experiments:
# [1] = NCI Yeast Anticancer Drug Screen. Data for the wt1 strain (AID 149);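 also: 0% = growth of vehicle-treated wt1 cultures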; conditions: S. cerevisiae wt1 strain (SPY 50644) growth inhibition, active compounds read high
# Summary of the method: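 Compounds are added to wt1 yeast cultures. Growth is then measured. Inhibition is expressed relative to vehicle-treated controls.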
# [2] = NCI Yeast Anticancer Drug Screen. Data for the rad50EPP+ strain (AID 151);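 also: 0% = growth of vehicle-treated control cultures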; conditions: S. cerevisiae rad50 mutant strain, active compounds read high
# Summary of the method: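 Yeast strain carrying rad50 alteration (rad50EPP+) exposed to compounds; growth inhibition measured relative to vehicle-treated controls.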
# [3] = NCI Yeast Anticancer Drug Screen. Data for the mgt1 strain (AID 153); conditions: S. cerevisiae mgt1 mutant growth inhibition, active compounds read high
# Summary of the method: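 Yeast mgt1 strain (DNA repair/cell-cycle alteration panel) exposed to compounds; growth inhibition measured relative to vehicle-treated controls.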
# [4] = NCI Yeast Anticancer Drug Screen. Data for the rad50 strain (AID 155);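 also: 0% = growth of vehicle-only cultures of the same strain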; conditions: S. cerevisiae rad50 strain growth inhibition, active compounds read high
# Summary of the method: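 Inhibition values express reduced yeast growth in compound-treated cultures relative to vehicle-treated controls.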
# [5] = NCI Yeast Anticancer Drug Screen. Data for the mec2-1 strain (AID 157); conditions: S. cerevisiae mec2-1 strain, active compounds read high
# Summary of the method: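 mec2-1 yeast strain, carrying an alteration in DNA damage repair or cell cycle control, was exposed to compounds; growth inhibition was measured relative to vehicle-treated controls.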
# [6] = NCI Yeast Anticancer Drug Screen. Data for the rad14 strain (AID 159);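 also: 0% = growth of vehicle-treated control cultures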; conditions: S. cerevisiae rad14 strain growth inhibition, active compounds read high
# Summary of the method: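 A mutant yeast strain defective in DNA damage repair is treated with compound; inhibition of its growth is scored against untreated, vehicle-exposed cultures.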
# [7] = NCI Yeast Anticancer Drug Screen. Data for the sgs1 mgt1 strain (AID 161);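 also: 0% = growth of cultures given vehicle only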; conditions: S. cerevisiae sgs1 mgt1 strain, active compounds read high
# Summary of the method: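 Growth of a repair-deficient yeast mutant was monitored after compound treatment and expressed as inhibition relative to vehicle-treated cultures.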
# [8] = NCI Yeast Anticancer Drug Screen. Data for the cln2 rad14 strain (AID 165);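 also: 0% = growth equal to vehicle treated cultures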; conditions: S. cerevisiae cln2 rad14 strain, active compounds read high
# Summary of the method: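 Yeast carrying cln2 and rad14 alterations (cell cycle control and DNA damage repair) were exposed to compounds. Growth inhibition was measured against vehicle-treated controls.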
# [9] = NCI Yeast Anticancer Drug Screen. Data for the bub3 strain (AID 167); conditions: S. cerevisiae bub3 mutant strain, active compounds read high
# Summary of the method: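 Steps: expose the mutant yeast strain to compound; grow alongside vehicle-treated cultures; measure growth; express inhibition against the vehicle cultures.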
# [10] = NCI Yeast Anticancer Drug Screen. Data for the wt2 strain (AID 169);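 also: 0% = growth of vehicle-treated yeast cultures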; conditions: S. cerevisiae wt2 strain growth inhibition, active compounds read high
# Summary of the method: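 Yeast cells were exposed to test compounds, and growth inhibition was measured relative to vehicle-treated controls.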
# [11] = NCI Yeast Anticancer Drug Screen. Data for the mlh1 strain (AID 171);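 also: 0% = growth of vehicle-treated control cultures of the same strain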; conditions: S. cerevisiae mlh1 strain growth inhibition, active compounds read high
# Summary of the method: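 Yeast carrying a defined genetic alteration in DNA damage repair or cell cycle control were exposed to test compounds. Growth inhibition was measured relative to vehicle-treated controls.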
# [12] = NCI Yeast Anticancer Drug Screen. Data for the sgs1 strain (AID 173);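 also: 0% = growth of vehicle-only control cultures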; conditions: S. cerevisiae sgs1 mutant, active compounds read high
# Summary of the method: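 Yeast mutant strains carrying defined defects in DNA damage repair or cell cycle control were exposed to test compounds. Growth inhibition was scored against vehicle-treated controls.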
# [13] = NCI Yeast Anticancer Drug Screen. Data for the mlh1 rad18 strain (AID 175); conditions: S. cerevisiae mlh1 rad18 strain growth inhibition, active compounds read high
# Summary of the method: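 Growth inhibition of the yeast strain was measured after compound exposure and expressed relative to vehicle-treated controls. The strain carries defined defects in DNA damage repair.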
# [14] = NCI Yeast Anticancer Drug Screen. Data for the rad18 strain (AID 177); conditions: S. cerevisiae rad18 mutant growth inhibition, active compounds read high
# Summary of the method: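 Yeast carrying a defined DNA damage repair alteration were exposed to compounds. Growth inhibition was expressed relative to vehicle-treated controls.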
# [15] = at 5.0 µM (retest, dose inferred, filed as 0.5)
# [16] = at 50.0 µM (retest, dose inferred, filed as 5.0)
smiles,measurement,setting,value
O=C(Cc1ccccc1)c1ccc(O)cc1,growth inhibition,[1]; at 1.2 µM,-20%
same,growth inhibition,[1]; at 3.7 µM,-8%
same,growth inhibition,[1]; at 11.0 µM,5%
same,growth inhibition,[1]; at 33.0 µM,63%
same,growth inhibition,[1]; at 100.0 µM,87% (active)
same,growth inhibition,[2]; at 1.2 µM,11%
same,growth inhibition,[2]; at 3.7 µM,10%
same,growth inhibition,[2]; at 11.0 µM,-3%
same,growth inhibition,[2]; at 33.0 µM,40%
same,growth inhibition,[2]; at 100.0 µM,71% (active)
same,growth inhibition,[3]; at 1.2 µM,-45%
same,growth inhibition,[3]; at 3.7 µM,-56%
same,growth inhibition,[3]; at 11.0 µM,-38%
same,growth inhibition,[3]; at 33.0 µM,51%
same,growth inhibition,[3]; at 100.0 µM,82% (active)
same,growth inhibition,[4]; at 1.2 µM,-15%
same,growth inhibition,[4]; at 3.7 µM,-21%
same,growth inhibition,[4]; [15],81% (active)
same,growth inhibition,[4]; at 11.0 µM,17%
same,growth inhibition,[4]; at 33.0 µM,74% (active)
same,growth inhibition,[4]; [16],99% (active)
same,growth inhibition,[4]; at 50.0 µM,83.5% (active)
same,growth inhibition,[4]; at 100.0 µM,85% (active)
same,growth inhibition,[5]; at 1.2 µM,-24%
same,growth inhibition,[5]; at 3.7 µM,-15%
same,growth inhibition,[5]; [15],78% (active)
same,growth inhibition,[5]; at 11.0 µM,20%
same,growth inhibition,[5]; at 33.0 µM,70% (active)
same,growth inhibition,[5]; [16],98% (active)
same,growth inhibition,[5]; at 50.0 µM,91.5% (active)
same,growth inhibition,[5]; at 100.0 µM,91% (active)
same,growth inhibition,[6]; at 1.2 µM,-13%
same,growth inhibition,[6]; at 3.7 µM,-25%
same,growth inhibition,[6]; at 11.0 µM,-5%
same,growth inhibition,[6]; at 33.0 µM,62%
same,growth inhibition,[6]; at 100.0 µM,89% (active)
same,growth inhibition,[7]; [15],1%
same,growth inhibition,[7]; [16],88% (active)
same,growth inhibition,[7]; at 50.0 µM,94.2% (active)
same,growth inhibition,[8]; [15],36%
same,growth inhibition,[8]; [16],90% (active)
same,growth inhibition,[8]; at 50.0 µM,62.6%
same,growth inhibition,[9]; at 1.2 µM,-11%
same,growth inhibition,[9]; at 3.7 µM,-14%
same,growth inhibition,[9]; [15],44%
same,growth inhibition,[9]; at 11.0 µM,24%
same,growth inhibition,[9]; at 33.0 µM,69%
same,growth inhibition,[9]; [16],97% (active)
same,growth inhibition,[9]; at 50.0 µM,92.7% (active)
same,growth inhibition,[9]; at 100.0 µM,89% (active)
same,growth inhibition,[10]; at 1.2 µM,-10%
same,growth inhibition,[10]; at 3.7 µM,-17%
same,growth inhibition,[10]; at 11.0 µM,-10%
same,growth inhibition,[10]; at 33.0 µM,58%
same,growth inhibition,[10]; at 100.0 µM,87% (active)
same,growth inhibition,[11]; at 1.2 µM,-13%
same,growth inhibition,[11]; at 3.7 µM,0%
same,growth inhibition,[11]; at 11.0 µM,23%
same,growth inhibition,[11]; at 33.0 µM,68%
same,growth inhibition,[11]; at 100.0 µM,89% (active)
same,growth inhibition,[12]; at 1.2 µM,-15%
same,growth inhibition,[12]; at 3.7 µM,-39%
same,growth inhibition,[12]; at 11.0 µM,-5%
same,growth inhibition,[12]; at 33.0 µM,59%
same,growth inhibition,[12]; at 100.0 µM,88% (active)
same,growth inhibition,[13]; [15],56%
same,growth inhibition,[13]; [16],99% (active)
same,growth inhibition,[13]; at 50.0 µM,86.1% (active)
same,growth inhibition,[14]; at 1.2 µM,-34%
same,growth inhibition,[14]; at 3.7 µM,-41%
same,growth inhibition,[14]; at 11.0 µM,-11%
same,growth inhibition,[14]; at 33.0 µM,69%
same,growth inhibition,[14]; at 100.0 µM,89% (active)
